KDM5B inhibitor: Primary screen for KDM5B Histone Demethylases FDH-coupled qHTS. Lysine-specific demethylase 5B (Homo sapiens), Q9UGL1. KDM5B demethylase, FDH-coupled NADH fluorescence (FDH is formaldehyde dehydrogenase). Potency, µM (titrated, usually from 57.7 µM), usual class: inhibitors. actives 2.6% (n = 220,000). AID 1347165, 2019; active means well fitted inhibition curve with a large enough effect; further: 0% is about no effect; nearly all actives have a fitted effect of over 70% in size
Target sequence (Q9UGL1 whole entry, looked up): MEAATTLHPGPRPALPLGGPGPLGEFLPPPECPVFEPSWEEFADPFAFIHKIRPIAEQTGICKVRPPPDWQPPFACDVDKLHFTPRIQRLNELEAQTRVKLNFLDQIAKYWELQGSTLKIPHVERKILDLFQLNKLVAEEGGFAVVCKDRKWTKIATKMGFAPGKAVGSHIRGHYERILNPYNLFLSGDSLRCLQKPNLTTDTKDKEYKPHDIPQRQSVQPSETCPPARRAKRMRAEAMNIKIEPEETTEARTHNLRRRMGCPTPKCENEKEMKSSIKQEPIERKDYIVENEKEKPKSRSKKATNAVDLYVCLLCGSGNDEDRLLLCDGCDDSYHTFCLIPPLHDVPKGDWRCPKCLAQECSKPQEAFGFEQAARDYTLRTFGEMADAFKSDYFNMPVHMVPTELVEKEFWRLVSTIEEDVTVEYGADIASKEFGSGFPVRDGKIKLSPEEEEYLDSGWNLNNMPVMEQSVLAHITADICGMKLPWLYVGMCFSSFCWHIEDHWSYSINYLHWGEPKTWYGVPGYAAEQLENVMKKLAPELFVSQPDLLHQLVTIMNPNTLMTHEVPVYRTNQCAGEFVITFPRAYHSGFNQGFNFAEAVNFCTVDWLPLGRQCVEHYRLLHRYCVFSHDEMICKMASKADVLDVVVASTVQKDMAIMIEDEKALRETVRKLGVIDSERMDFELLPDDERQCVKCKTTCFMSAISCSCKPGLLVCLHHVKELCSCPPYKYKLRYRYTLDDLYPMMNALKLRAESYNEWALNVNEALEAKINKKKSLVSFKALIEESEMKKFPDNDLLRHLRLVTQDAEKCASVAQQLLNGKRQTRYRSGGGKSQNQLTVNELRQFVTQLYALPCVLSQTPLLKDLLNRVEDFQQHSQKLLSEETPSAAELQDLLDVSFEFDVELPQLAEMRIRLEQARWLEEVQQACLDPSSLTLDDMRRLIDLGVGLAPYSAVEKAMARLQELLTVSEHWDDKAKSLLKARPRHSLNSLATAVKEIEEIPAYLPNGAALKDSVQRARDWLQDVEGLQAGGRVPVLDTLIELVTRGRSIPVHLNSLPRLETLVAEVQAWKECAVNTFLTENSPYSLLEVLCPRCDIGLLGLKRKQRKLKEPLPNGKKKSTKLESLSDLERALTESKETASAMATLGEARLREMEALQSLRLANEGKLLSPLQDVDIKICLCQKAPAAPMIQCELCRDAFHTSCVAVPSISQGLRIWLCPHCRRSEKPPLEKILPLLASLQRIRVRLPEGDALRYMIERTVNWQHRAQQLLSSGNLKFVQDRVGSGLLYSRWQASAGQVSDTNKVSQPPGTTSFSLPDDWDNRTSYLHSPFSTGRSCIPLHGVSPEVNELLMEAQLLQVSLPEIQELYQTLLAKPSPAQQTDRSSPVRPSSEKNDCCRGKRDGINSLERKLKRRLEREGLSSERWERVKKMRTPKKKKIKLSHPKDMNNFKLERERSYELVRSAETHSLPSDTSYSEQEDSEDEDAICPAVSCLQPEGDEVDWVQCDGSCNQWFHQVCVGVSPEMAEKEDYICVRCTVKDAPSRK
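Compound dilutions met 200 nM (final) KDM5BΔAP for 10 min at room temperature before substrate addition. The substrate mix held 12.5 µM H3K4me3 with cofactors 25 µM α-ketoglutarate and 50 µM Fe²⁺. NADH signal gain over 30 min defined activity.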
* hit, by the source's call; i = inactive. This excerpt belongs to a sample that is enriched for hits. Potency means the concentration at half of the fitted maximal effect.

SMILES	KDM5B inhibitor
CCOC(=O)c1ccc(S(=O)(=O)N2CCCC2c2cccn2C)cc1 (stereo not given)	i
N#Cc1ccccc1CNc1ccc(Br)cc1F	i
COc1cc2c(=O)n(-c3ccccc3)c(=O)n(CC(=O)Nc3ccc(C)cc3)c2cc1OC	i
COc1ccc(NC(=O)c2ccc3c(c2)C2(CCCN(C)C2)CN3C)cc1 (stereo not given)	i
Cc1n[nH]c(C)c1Cc1ccc(C(=O)N2CCC(CCOc3ccc(F)cc3)C2)o1 (stereo not given)	i
CC(C)CNC(=O)c1cc(-c2ccccc2F)cc2c1OCCN2Cc1cccnc1	31.6µM*
CCOC(=O)c1ccc(NC(=O)c2cc(N3CCCCS3(=O)=O)ccc2Cl)cc1	i
O=C(Cn1c(=O)nc(-c2ccccc2)c2ccccc21)NCCc1ccc(Cl)cc1	i
CC(=O)Nc1ccc(NC(=O)c2c[nH]c3ccccc23)cc1	i
CN(C)C(=O)c1cc(F)cc(F)c1	i
O=C(NCCc1ccc(O)cc1)C1CCN(c2nc(Cl)nc3nc[nH]c23)CC1	i
O=C(NCC1CCCO1)c1cccc2ccccc12 (stereo not given)	i
CN(CC(=O)NC1CC1)C(=O)CSc1nnc(-c2ccc(Cl)cc2)n1C	i
COc1cccc2cc(CNCc3c(C)noc3C)oc12	i
COC[C@@H]1CN(C(=O)c2ccc3[nH]ccc3c2)C[C@H]1c1nc(C)no1	i
Cc1nn(CC(O)c2ccc(F)cc2F)c(=O)c2ccccc12 (stereo not given)	i
CCOc1cc(-c2nn3c(-c4ccccc4C)nnc3s2)cc(OCC)c1OCC	i
COc1ccccc1Cn1c(C)c2c(=O)n(-c3ccc(F)cc3)[nH]c2cc1=O	i
COCCNC(=O)N[C@@H]1CN(Cc2ccccc2)C[C@H]1CN(C)C	i
COCc1cccc(-c2n[nH]c3c2CC(=O)N(CC2CC2)C3)c1	i
CCOC(=O)N1CCC(NC(=O)c2ccccc2C(=O)O)CC1	i
Cc1ncc(-c2ccc(S(=O)(=O)Nc3ccc(F)cc3C)cc2)o1	i
Cn1c(=O)c2c(ncn2C(C(=O)Nc2ccc(F)cc2)c2ccccc2)n(C)c1=O (stereo not given)	i
CN(c1ccccc1)c1ccc2nnc(-c3cc(C(=O)NCC4CCCO4)ccn3)n2n1 (stereo not given)	i
Cc1ccccc1-c1cc(C(=O)NCC[S+](C)(=O)[O-])c2c(c1)N(C)CCO2	35.5µM*
SMILES	KDM5B inhibitor
CCC(=O)N1N=C(c2ccsc2)CC1c1ccc2nccnc2c1 (stereo not given)	i
CC(Cl)C(=O)c1ccc(C(C)(C)C)cc1 (stereo not given)	i
O=C(Nc1cccn2nc(C3CCC3)nc12)c1ccc(F)cc1F	31.6µM*
O=C(NCCc1cccs1)c1ccc(Cl)cc1	i
CCCOC1CCCN(C(=O)c2cc(Cl)ccc2OC2CCN(C(C)=O)CC2)C1 (stereo not given)	i
Cn1c(=O)[nH]c(=O)c2c1nc(N1CCN(c3ccccc3)CC1)n2Cc1ccccc1F	i
CC(NC(=O)c1ccc(-c2nnc3ccc(NC(=O)C4CCC4)cn23)cc1)c1cccs1 (stereo not given)	28.2µM*
O=[N+]([O-])c1ccc(-c2csc(Nc3cccc4ccccc34)n2)cc1	i
CCCc1noc(-c2cccn3c(CNC(=O)Cc4ccc(Cl)cc4)nnc23)n1	25.1µM*
CNC(=O)NC(=O)CN(CC(C)O)c1ccccc1 (stereo not given)	i
COc1ccc(C(=O)N2CC[C@H](c3nnc(-c4ccccc4OC)o3)C2)cc1OC	i
COc1cccc(CN(C)Cc2ccc(F)cc2)c1	i
O=Cc1ccc(-c2cccc(O)c2)cc1	12.6µM*
C=CCNC(=O)[C@@H]1Cc2cn(Cc3ccncc3)c3cccc(c23)[C@H](CC(C)C)N1	i
O=C(NC1CC1)c1nc(-c2cccnc2)c2ccccn12	89.1µM*
CCn1ncc(N2CCCC(CC(=O)N3CCN(c4ccccn4)CC3)C2)cc1=O (stereo not given)	i
Cc1nc2ccc(C(=O)OCC(=O)NC(=O)NC3CC3)cc2nc1C	i
Cc1ccc(-c2ccc3nnc(CNC(=O)COc4ccccc4)n3n2)cc1C	28.2µM*
O=S(Cc1ccc(Cl)cc1)Cc1cccc(F)c1 (stereo not given)	i
COc1cccc(-c2noc(NCCc3ccc(Cl)cc3)n2)c1OC	i
O=C(CN1CCCC1c1ccccc1)Nc1cccc(F)c1 (stereo not given)	i
Cc1ccc(-n2nnnc2CNC(=O)c2ccccc2)cc1C	i
O=C1CC(c2ccccc2)N(Cc2ccncc2)CCCN(C(=O)c2cccs2)CCN1 (stereo not given)	i
CN1CC2(CCN(Cc3cccn3C)CC2)CC1C(=O)N1CCOCC1 (stereo not given)	15.8µM*
COc1ccc(NC(=O)N2CCc3c(C(=O)Nc4ccc5c(c4)OCO5)cccc32)cc1	22.4µM*
SMILES	KDM5B inhibitor
CCNC(=O)Nc1ccc2c(c1)CN(Cc1ccccc1OC)C(=O)C(C)O2 (stereo not given)	28.2µM*
COc1cccc(CNC(=O)NC2CCc3n[nH]c(=O)n3CC2)c1 (stereo not given)	i
O=C1CC2CCCC(C1)N2C(=O)c1ccccc1	i
Cc1nn(CC(C)C)c2sc(C(=O)Nc3ccc(S(=O)(=O)N4CCOCC4)cc3)cc12	i
NC(=O)Cn1ccc2cc(OCC3CCN(C(=O)COc4ccccc4)CC3)cnc21	35.5µM*
N#Cc1ccccc1OC(=O)/C=C/c1ccco1	i
Cc1nc(/N=C(\N)NC(=O)Cc2ccccc2)nc2ccccc12	i
O=C(c1cccnc1)N1CCN(Cc2c[nH]c3ccccc23)CC1	i
CC(C)CCOc1ccc(C(=O)Nc2cccc3cccnc23)cc1	i
O=C1NCCCCCCN(C(=O)c2ccco2)[C@H]2C[C@H](C(=O)N3CCN(c4ccccn4)CC3)C[C@@H]12	25.1µM*
COc1ccccc1N1CCN(C(CNC(=O)C(=O)NCc2ccc(F)cc2)c2cccnc2)CC1 (stereo not given)	i
O=C(CSc1ncnc2c1oc1ccccc12)NC1CCCCCC1	i
CCC(C(=O)Nc1ccc(N(C)C)cc1)n1nnc2ccccc2c1=O (stereo not given)	i
COc1cccc(C(=O)NCC2CCCN(Cc3cccnc3)C2)c1OC (stereo not given)	i
Cc1ccc(N2CCN(C(=O)c3cc4n(n3)CC(c3ccc(Cl)cc3)OC4)CC2)cc1 (stereo not given)	i
CC(=O)N1CCN(C(=O)Cn2ccc3cc(OCc4ccccc4)ccc32)CC1	i
CCCNc1c(NC(=O)CC(=O)OC)c(=O)oc2ccccc12	i
CCCc1noc(-c2ccn3c(CNC(=O)c4ccc(C)c(C)c4)nnc3c2)n1	4.47µM*
C[S+](=O)([O-])NCCn1ccc2cc(OC3CCN(C(=O)C4CCCC4)CC3)cnc21	35.5µM*
O=C(NC1CCCc2ccccc21)C1CCC1 (stereo not given)	i
CC(C)OCCCNC(=O)c1ccc(N2CC3CC(C2)[C@H]2CCCC(=O)N2C3)nc1 (stereo not given in full)	i
Clc1ccc(-c2nnc([C@H]3CCN(Cc4ccccc4)C3)o2)cc1	i

Compound activity from PubChem BioAssay.
